Where a name gives a salt, the structure may show the parent alone.
Test system: Drosophila S2 cl14 SmoIP sensor cells
Assay: normalized SmoIP GFP fluorescence (untreated unstimulated = 0%, untreated Hh-stimulated = 100%); higher = more Smo activation sensor fluorescence
Settings: compound concentration: 2 uM, 24 h
[1] = stimulation: Hh conditioned medium (+Hh)
[2] = stimulation: mock conditioned medium (-Hh)
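Also: flow cytometry read-out as median GFP intensity of gated cells, compounds added 30 min before Hh-conditioned or mock medium, mock-treated cells serving as unstimulated baseline.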

CN[C@@H](C)C(=O)N[C@H](C(=O)N1CCC[C@H]1C(=O)Nc1snnc1-c1ccccc1)C1CCCCC1
normalized SmoIP GFP fluorescence [1]: 85.6%
normalized SmoIP GFP fluorescence [2]: 4.68%

CN(C)CC(c1ccc(O)cc1)C1(O)CCCCC1 (centres undefined) [desvenlafaxine-succinate]
normalized SmoIP GFP fluorescence [1]: 103%
normalized SmoIP GFP fluorescence [2]: -5.38%

Cc1cc(C)c(CNC(=O)c2cc(-c3ccc(CN4CCOCC4)cc3)cc3c2cnn3C2CCCC2)c(=O)[nH]1
normalized SmoIP GFP fluorescence [1]: 104%
normalized SmoIP GFP fluorescence [2]: -0.264%

CN(C)CC(c1ccc(O)cc1)C1(O)CCCCC1 (centres undefined) [desvenlafaxine]
normalized SmoIP GFP fluorescence [1]: 105%
normalized SmoIP GFP fluorescence [2]: -0.889%

CC[C@@H](C)Nc1cc(C(=O)N[C@H]2C[C@H]3CC[C@@H](C2)N3c2ccc(C(=O)C3CC3)cn2)c(C)cc1C(N)=O
normalized SmoIP GFP fluorescence [1]: 150%
normalized SmoIP GFP fluorescence [2]: 18%

Fc1ccc(C(c2ccc(F)cc2)N2CCN(C/C=C/c3ccccc3)CC2)cc1 [flunarizine-dihydrochloride]
normalized SmoIP GFP fluorescence [1]: 134%
normalized SmoIP GFP fluorescence [2]: 6.74%

O=C1CN2Cc3c(ccc(Cl)c3Cl)N=C2N1 [anagrelide-hydrochloride]
normalized SmoIP GFP fluorescence [1]: 108%
normalized SmoIP GFP fluorescence [2]: -2.31%

CC(C)[C@H](C(=O)Nc1ccc(C(=O)NO)cc1)c1ccccc1
normalized SmoIP GFP fluorescence [1]: 299%
normalized SmoIP GFP fluorescence [2]: 60.6%

CN(C)CCC=C1c2ccccc2CCc2ccccc21 [amitriptyline-hydrochloride]
normalized SmoIP GFP fluorescence [1]: 104%
normalized SmoIP GFP fluorescence [2]: -3.27%

C=CC(=O)Nc1cccc(Nc2nc(Nc3ccc(OCCOC)cc3)ncc2F)c1
normalized SmoIP GFP fluorescence [1]: 116%
normalized SmoIP GFP fluorescence [2]: -2.31%

CCCCCCCN(CC)CCCC(O)c1ccc(NS(C)(=O)=O)cc1 (centres undefined) [ibutilide-fumarate]
normalized SmoIP GFP fluorescence [1]: 108%
normalized SmoIP GFP fluorescence [2]: -6.16%

CCS(=O)(=O)c1cccc(-c2cc(C(=O)NC3CCN(C)CC3)c(C)c3[nH]c4ncc(C)cc4c23)c1
normalized SmoIP GFP fluorescence [1]: 103%
normalized SmoIP GFP fluorescence [2]: -25.2%

— the supplement of paper PMC5662767
